Test results published in ChEMBL document CHEMBL3988442, “University of Dundee, Small-Polar-MMV Screening Library” (2021).
Screen size: about 48,000 compounds; about 13,000 (27%) showed an effect of 50% or more. The list shows a part of the results.

What follows are molecules tested on Wolbachia pipientis (assay: Anti-Wolbachia Cell-Based Screen). Conditions: 5 µM.
Format: functional
Set-up: scale not given: in the data most compounds retested in dose-response had high values

Row | Compound | Percent Effect [%]
1 | O=C(CCc1ccccn1)N1CCSC2(CCCCC2)C1 | -3.003
2 | Cc1ncc2c(n1)CN(CC(=O)Nc1nncs1)CC2 | 10.92
3 | CC(C)c1cc(C(=O)N2CCN(Cc3ccco3)CC2)n[nH]1 | 11.56
4 | COc1ccc(C(=O)NCCN2CCC(c3cccs3)CC2)cc1OC | 108.4
5 | Cc1ccc(CNc2ccc(N3CCC(CO)CC3)cn2)o1 | -69.41
6 | CCn1ncc2c1C(COC)CN(Cc1cnn(C)c1)C2 (centres undefined) | 98.55
7 | Cn1cc(C(=O)CC2CCCN2C(=O)c2c[nH]c3ccccc23)cn1 (centres undefined) | 107.8
8 | CCC(Nc1cccc(OC)c1)C(=O)N(CCO)Cc1nccs1 (centres undefined) | -9.396
9 | CS(=O)(=O)N1CCC(C(=O)NC(Cc2ccsc2)c2cccnc2)CC1 (centres undefined) | 127.1
10 | CCc1nc(N)sc1C(=O)N1CCCC(COc2cccc(C)c2)C1 (centres undefined) | -15.03
11 | COCCN(C/C=C/c1ccccc1)Cc1ncc[nH]1 | 16.38
12 | CC(C)Oc1ncnc2c1CCN(c1cc(C(F)(F)F)ncn1)CC2 | -5.603
13 | CCc1nnsc1C(=O)N1CCCN(Cc2ccc(F)cc2)CC1 | 12.06
14 | CC(C)(C)n1cc(C(=O)N2CCN(Cc3ccsc3)CC2)cn1 | 2.604
15 | Cc1cc(S(C)(=O)=O)c(C)c(S(=O)(=O)NC2CCCC2)c1 | 3.251
16 | COCCC1(C(=O)O)CCCN(CCc2ccccc2)C1 (centres undefined) | -4.304
17 | CC1CCC(N2CCC(NS(=O)(=O)CCCF)CC2)CC1 (centres undefined) | -1.792
18 | CCOCC(=O)N1CCC(c2nccn2Cc2cscn2)CC1 | -5.535
19 | O=C(CCCn1ccnc1)N1CCC2(CC1)[C@H](O)C[C@@H]2OCCO | 0.2303
20 | O=C(O)CSc1nnc(-c2ccn[nH]2)n1-c1cccc(C(F)(F)F)c1 | -2.54
21 | CNc1cc2c(nn1)CCN(C(=O)c1cc(C)no1)C2 | 125.3
22 | Cc1nccn1C1(C(=O)O)CCN(Cc2ccc3c(c2)OCCO3)CC1 | -9.809
23 | Cn1c2ncccc2c(=O)n1CC(=O)NCCC1=CCCCC1 | 106.1
24 | CCOC(=O)N1CCN(C(=O)Cn2ccc3ncccc3c2=O)CC1 | -21.73
25 | CC(C)N(CCNC(=O)N1CCCC(N(C)C)C1)C1CC1 (centres undefined) | 3.264

Row | Compound | Percent Effect [%]
26 | O=C(Nc1ccc(F)cc1)C1CSCN1 (centres undefined) | 136.1
27 | COc1nn(C)cc1C(=O)NCC(=O)Nc1cccnc1 | 5.398
28 | CN1CC2(CCCCN2C(=O)c2ccsc2)CC1=O (centres undefined) | 106.9
29 | Cn1ccnc1-c1cn(CCc2nnc(N)s2)nn1 | 90.14
30 | Cc1nc(C)c(C(=O)N2CCCc3c(F)cccc32)o1 | -18.15
31 | Cc1cc(NC(=O)CNC(C)(C)c2ccccc2)on1 | 5.655
32 | Cn1ccnc1CN1CCC2(CC1)CN(c1ccccn1)CCO2.O=C(O)C(F)(F)F.O=C(O)C(F)(F)F | -7.538
33 | Cc1cc2[nH]c(CN3CCOC(C(F)(F)F)C3)cc(=O)n2n1 (centres undefined) | -6.733
34 | CN(c1nccc(-c2cnc3sc(Cl)cn3c2=O)n1)C1CCCCC1 | 110
35 | COCC1Cn2nnc(-c3cnn(C)c3)c2CN1Cc1ccc(C)o1 (centres undefined) | 87.7
36 | CCNc1nc(-c2cccnc2)c(-c2ccnc(N3CCCC3)n2)s1 | 59.83
37 | CCOC(C)c1nc(CN2CCC(NC(C)C)CC2)cs1 (centres undefined) | 9.562
38 | O=c1c(-c2ccnc(NC3CCOCC3)n2)cnc2sc(Cl)cn12 | -8.128
39 | Cn1c(CS(=O)(=O)Cc2cccc(Cl)c2)cc(=O)n(C)c1=O | 7.085
40 | O=C(Cc1cccc(F)c1)NCCNCc1cccnc1 | 96.05
41 | Cc1cc(N2CC[C@H](O)C2)n2nc(C)c(C)c2n1 | -7.079
42 | COCC(NC(=O)c1ccoc1)c1ccc(C)o1 (centres undefined) | -2.661
43 | Cl.Cl.Cn1cnc2c(N3CCCC3)nc(C3CCNCC3)cc21 | -10.47
44 | CN(C)C(Cn1ccnc1-c1ccccc1C(=O)O)c1ccccc1Cl (centres undefined) | -23.61
45 | Cc1ccn(CCC(=O)NCc2ccc(C)o2)n1 | 96.24
46 | Cc1ccc(CCNc2nc(-c3ccncc3)nc3c2CCNCC3)o1 | -0.1721
47 | O=C(COC[C@H]1CC[C@H]2[C@H](CCN2c2ncccn2)O1)N1CCCC1.O=C(O)C(F)(F)F | -10.98
48 | O=C1NCCN1C1CCN(Cc2nc(-c3ccsc3)no2)CC1 | 100.1
49 | O=C(O)[C@@H]1OCC(=O)N(Cc2cccc(Cl)c2)[C@@H]1c1ccccc1 | 105.3
50 | COCCN1CCC(CN(CC2CCCO2)C(=O)CNC(C)=O)CC1 (centres undefined) | 106.5

Row | Compound | Percent Effect [%]
51 | O=C(O)C(F)(F)F.O=C([C@H]1CCCO1)N1CC[C@H](O)[C@@H]1Cc1ccncc1 | -12.15
52 | CCn1nc(C)c2ccn(CC(=O)NC(C)C)c(=O)c21 | 83.24
53 | CC1CN(CC(=O)NCCc2ccncc2)Cc2ccccc2O1 (centres undefined) | -8.36
54 | c1nc(N2CCCCC2Cn2cncn2)c2ccsc2n1 (centres undefined) | 0.5498
55 | O=C(c1cccc2cc[nH]c12)N1CCC2(CCOC2)C1 (centres undefined) | -1.625
56 | CC(C)(C)C(NC(=O)CCCS(C)(=O)=O)c1ccc(F)cc1F (centres undefined) | 6.458
57 | CCS(=O)(=O)Nc1ccn(Cc2cccc(Cl)c2)n1 | -21.52
58 | O=C(COc1ccccc1C(F)(F)F)NCCNC(=O)c1ccccc1 | -6.371
59 | CC(C)N(CC1CCCN(CC(N)=O)C1)C(=O)OC(C)(C)C (centres undefined) | 12.71
60 | COc1cc(C(=O)N2CC[C@@H](NC(=O)c3ccccn3)[C@H](O)C2)ccn1 | -8.714
61 | N#Cc1cccc(N2CCCC3(CN(C(=O)c4ccc[nH]4)CCO3)C2)c1 (centres undefined) | -1.292
62 | COCCN1CCO[C@@H]2CN(C(=O)Cc3ccc(F)cc3)CC[C@@H]2C1.O=C(O)C(F)(F)F | 12.24
63 | CN(CC(O)C1CC1)C(=O)c1ccc(-c2nc(C3CC3)no2)cc1 (centres undefined) | 4.636
64 | CC(NC(=O)N1CCC2(C1)OCCO2)c1cccc(Cl)c1 (centres undefined) | -15.89
65 | CCNC(=O)N(C)CCCc1n[nH]c(N)c1C#N | -6.653
66 | CC(C)Oc1cc(N2CC[C@@H](N3CCOCC3)[C@H](O)C2)nc(N)n1 | -17.76
67 | COCCN(C)C[C@@H]1CN(C(=O)c2ccc(O)c(C)c2)C[C@@H]1CO | 126
68 | CN(C)c1ccc(C(=O)N2CCCCC2CC(N)=O)c(F)c1 (centres undefined) | -10.13
69 | Cc1cnn(CCCN2C(=O)CCc3ccccc32)c1 | 16.17
70 | CC(C)NC(=O)N1CCc2onc(C(=O)NCCN(C)C)c2C1.O=C(O)C(F)(F)F | -1.789
71 | Cc1ccc(CNC(=O)NC(C)CCS(C)(=O)=O)cc1F (centres undefined) | -1.224
72 | CNC(=O)Cc1csc(NC(=O)C2CSCCC(=O)N2)n1 (centres undefined) | 9.778
73 | CCN1CCN(C2CCN(Cc3nnc(C4CC4)o3)CC2)C1=O | 80.84
74 | Cl.O=S(=O)(N1CCCCC1)N1CCc2nc(C3CCNCC3)ncc2C1 | -9.776
